# In PubChem BioAssay (EPA / NIEHS):
# Records with an inconclusive call do not appear. Calls of active or inactive are those of the source. The calls were made as follows, unless noted: active = hit-call score of the fitted dose curve at least 0.9, where 1 is the maximum; inactive = score below 0.9.
# Legend:
# [1] = ATG_TAL_CIS: Attagene CIS-FACTORIAL HepG2 Assay for human TAL Basal Promoter (AID 2282966); conditions: HepG2 Attagene cis-factorial TAL promoter reporter; actives raise or lower the signal;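 also: background control endpoint measuring basal TAL promoter reporter mRNA not a specific factor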
# Method in brief: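 Background-control endpoint: basal TAL promoter reporter transcripts in transiently transfected HepG2, measured 24 h after dosing. Read-out by RT-PCR with fluorescent primer extension and capillary electrophoresis; gain or loss of signal fitted relative to DMSO.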
# [2] = ATG_TGFb_CIS: Attagene CIS-FACTORIAL HepG2 Assay for human Transforming Growth Factor (TGF) (AID 2282967); conditions: HepG2 Attagene CIS TGFb reporter, mRNA transcription; actives raise or lower the signal
# Method in brief: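 After a 24-hour incubation with compound, transfected HepG2 cells were lysed for RNA; reporter cDNA was amplified, fluorescently end-labeled and separated by CE. DMSO served as baseline for bidirectional fits.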
# [3] = ATG_VDRE_CIS: Attagene CIS-FACTORIAL HepG2 Assay for human Vitamin D Receptor Element (VDRE) (AID 2282968); conditions: HepG2 VDRE cis-reporter transcription, actives raise or lower the signal
# Method in brief: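 Measures endogenous factor activity through cis-element-driven reporter transcripts in transiently transfected HepG2. Cells are treated 24 h; reporter mRNA is quantified by RT-PCR and capillary electrophoresis; fitting is bidirectional.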
# [4] = biological target: Steroid hormone receptor ERR1 (Homo sapiens) (UniProt P11474); assay: ATG_ERRa_TRANS: Attagene TRANS-FACTORIAL HepG2 Assay for human Estrogen-Related Receptor alpha (ERRa) (AID 2282971; active = hit-call score of the fitted dose curve at least 0.9, where 1 is the maximum); conditions: HepG2 Attagene TRANS reporter, ERRa transactivation
# Sequence of Steroid hormone receptor ERR1 (Homo sapiens) (P11474 whole entry, looked up, the tested form may be a part): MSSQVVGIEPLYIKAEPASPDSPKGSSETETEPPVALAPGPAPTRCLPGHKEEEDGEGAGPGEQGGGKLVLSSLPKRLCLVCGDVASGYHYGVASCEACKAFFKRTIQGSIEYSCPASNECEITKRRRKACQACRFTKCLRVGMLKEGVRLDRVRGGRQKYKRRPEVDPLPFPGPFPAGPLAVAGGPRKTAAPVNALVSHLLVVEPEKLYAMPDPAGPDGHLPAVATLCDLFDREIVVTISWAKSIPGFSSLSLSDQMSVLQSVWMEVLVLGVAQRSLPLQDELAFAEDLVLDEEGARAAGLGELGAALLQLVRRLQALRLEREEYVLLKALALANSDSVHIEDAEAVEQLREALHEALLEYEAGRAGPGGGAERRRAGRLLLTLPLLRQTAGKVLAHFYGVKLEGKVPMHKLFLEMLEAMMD
# Method in brief: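 Reporter transcripts from ERRa-Gal4 chimera activity measured in transiently transfected human HepG2 cells 24 hours after dosing, using RT-PCR with 6-FAM primer extension, HpaI digestion and capillary electrophoresis; DMSO is baseline.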
# [5] = biological target: X-box-binding protein 1 (Homo sapiens) (UniProt P17861); assay: ATG_Xbp1_CIS: Attagene CIS-FACTORIAL HepG2 Assay for human X-box Binding Protein 1 (XBP1) (AID 2282972); conditions: HepG2 XBP1 cis-element reporter, Attagene multiplex; actives raise or lower the signal
# Sequence of X-box-binding protein 1 (Homo sapiens) (P17861 whole entry, looked up): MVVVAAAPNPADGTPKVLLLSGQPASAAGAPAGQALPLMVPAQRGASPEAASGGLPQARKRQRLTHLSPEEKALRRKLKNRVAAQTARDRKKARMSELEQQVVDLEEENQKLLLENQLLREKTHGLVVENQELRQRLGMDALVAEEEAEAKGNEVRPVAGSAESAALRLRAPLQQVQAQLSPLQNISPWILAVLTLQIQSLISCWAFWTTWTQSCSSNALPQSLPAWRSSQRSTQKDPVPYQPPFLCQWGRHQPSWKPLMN
# Method in brief: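 Reporter transcripts were quantified by RT-PCR with fluorescent primer extension and capillary electrophoresis after 24 h chemical exposure. Cells: transiently transfected HepG2 carrying cis-regulated reporter constructs; data fitted bidirectionally relative to DMSO.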
# [6] = ATG_GAL4_TRANS: Attagene TRANS-FACTORIAL HepG2 Assay for GAL4 (Internal Marker) (AID 2282976; active = hit-call score of the fitted dose curve at least 0.9, where 1 is the maximum); conditions: HepG2 Attagene TRANS GAL4 internal marker reporter
# Method in brief: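 In transfected human HepG2 liver cells dosed 24 h, GAL4 reporter mRNA serves as a baseline marker. Detection by RT-PCR with fluorescent capillary electrophoresis, activity fitted upward relative to DMSO.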
# [7] = biological target: Estrogen receptor (Homo sapiens) (UniProt P03372); assay: ATG_ERa_TRANS: Attagene TRANS-FACTORIAL HepG2 Assay for human Estrogen Receptor alpha (ERa) (AID 2282970; active = hit-call score of the fitted dose curve at least 0.9, where 1 is the maximum); conditions: HepG2 Attagene TRANS ERa GAL4 reporter, mRNA
# Sequence of Estrogen receptor (Homo sapiens) (P03372 whole entry, looked up, the tested form may be a part): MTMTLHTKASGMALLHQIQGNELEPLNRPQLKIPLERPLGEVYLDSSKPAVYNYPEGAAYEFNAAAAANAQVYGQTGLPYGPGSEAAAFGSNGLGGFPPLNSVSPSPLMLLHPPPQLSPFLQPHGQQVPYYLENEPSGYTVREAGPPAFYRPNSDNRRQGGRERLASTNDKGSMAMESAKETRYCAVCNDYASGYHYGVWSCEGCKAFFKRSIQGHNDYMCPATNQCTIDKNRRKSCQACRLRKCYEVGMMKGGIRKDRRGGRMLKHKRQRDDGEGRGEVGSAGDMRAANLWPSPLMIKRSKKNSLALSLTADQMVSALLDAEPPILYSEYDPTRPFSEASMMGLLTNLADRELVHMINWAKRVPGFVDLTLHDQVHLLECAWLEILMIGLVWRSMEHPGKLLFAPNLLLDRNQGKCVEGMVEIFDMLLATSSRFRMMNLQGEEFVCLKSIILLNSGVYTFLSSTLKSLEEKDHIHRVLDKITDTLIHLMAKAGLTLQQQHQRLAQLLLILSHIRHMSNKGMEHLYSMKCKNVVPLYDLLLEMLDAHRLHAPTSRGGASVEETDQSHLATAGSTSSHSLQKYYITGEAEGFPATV
# Method in brief: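 Reporter transcripts were measured 24 h after dosing by RT-PCR with fluorescent primer extension and capillary electrophoresis. The system is transiently transfected HepG2 expressing exogenous NR-Gal4 chimeras driving GAL4-UAS reporters; DMSO is the baseline.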
# [8] = ATG_M_19_TRANS: Attagene TRANS-FACTORIAL HepG2 Assay for M19 Transcription Factor (Internal Marker) (AID 2282974; active = hit-call score of the fitted dose curve at least 0.9, where 1 is the maximum); conditions: HepG2 Attagene TRANS-FACTORIAL M19 internal marker reporter
# Method in brief: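 Background-control readout: after 24 h chemical exposure of transfected HepG2 carrying GAL4-driven reporter units, RNA was reverse-transcribed, amplified, fluorescently labeled and sized by capillary electrophoresis; gain-of-signal fit against DMSO.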
# [9] = biological target: Estrogen-related receptor gamma (Homo sapiens) (UniProt P62508); assay: ATG_ERRg_TRANS: Attagene TRANS-FACTORIAL HepG2 Assay for human Estrogen-Related Receptor gamma (ERRg) (AID 2282977; active = hit-call score of the fitted dose curve at least 0.9, where 1 is the maximum;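 also: hits increase reporter signal over DMSO so potencies reflect activators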); conditions: HepG2 Attagene TRANS reporter, ERRg transactivation
# Sequence of Estrogen-related receptor gamma (Homo sapiens) (P62508 whole entry, looked up, the tested form may be a part): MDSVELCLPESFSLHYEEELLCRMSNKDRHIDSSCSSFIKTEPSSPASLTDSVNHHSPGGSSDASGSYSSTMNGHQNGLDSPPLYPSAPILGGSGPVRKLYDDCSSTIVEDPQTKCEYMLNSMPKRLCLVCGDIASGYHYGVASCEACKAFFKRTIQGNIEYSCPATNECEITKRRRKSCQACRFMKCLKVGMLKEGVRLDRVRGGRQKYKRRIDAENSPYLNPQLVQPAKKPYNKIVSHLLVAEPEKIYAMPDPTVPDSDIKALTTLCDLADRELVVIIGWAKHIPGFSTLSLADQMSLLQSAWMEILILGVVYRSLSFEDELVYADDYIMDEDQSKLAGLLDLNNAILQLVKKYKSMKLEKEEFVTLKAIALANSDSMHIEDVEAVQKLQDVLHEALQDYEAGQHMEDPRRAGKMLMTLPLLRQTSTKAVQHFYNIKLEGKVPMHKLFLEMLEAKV
# Method in brief: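 Exogenous NR-Gal4 chimera activity was assessed in HepG2 cells bearing transfected GAL4-UAS reporters. After 24 h dosing, total RNA underwent RT-PCR, fluorescent primer extension and HpaI digestion before capillary electrophoresis, with gain of signal scored against DMSO.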
smiles,measurement,setting,value
O=C1C(c2[nH]c3ccc(S(=O)(=O)O)cc3c2O)=Nc2ccc(S(=O)(=O)O)cc21,outcome,[1],inactive
same,outcome,[2],inactive
same,outcome,[3],inactive
same,outcome,[4],inactive
same,outcome,[5],inactive
same,outcome,[6],inactive
Nc1ccc(S(=O)(=O)O)c(N)c1,outcome,[1],inactive
same,outcome,[2],inactive
same,outcome,[3],inactive
same,outcome,[5],inactive
FC1(F)C(F)(F)C(F)(F)C2(F)C(F)(C1(F)F)C(F)(F)C(F)(F)C1(F)C(F)(F)C(F)(F)C(F)(F)C(F)(F)C12F (centres undefined),outcome,[1],inactive
same,outcome,[2],inactive
same,outcome,[3],inactive
same,outcome,[5],inactive
CN1[C@@H]2CC(OC(=O)[C@H](CO)c3ccccc3)C[C@H]1[C@@H]1O[C@@H]12 (some centres undefined),outcome,[1],inactive
same,outcome,[2],inactive
same,outcome,[3],inactive
same,outcome,[7],inactive
same,outcome,[5],inactive
same,outcome,[6],inactive
CC1(C)[C@H](C(=O)OCc2cccc(Oc3ccccc3)c2)[C@@H]1C=C(Cl)Cl,outcome,[1],inactive
same,outcome,[2],inactive
same,outcome,[3],inactive
same,outcome,[7],inactive
same,outcome,[5],inactive
same,outcome,[6],inactive
CC1(C)C(=O)N(Br)C(=O)N1Cl,outcome,[1],inactive
same,outcome,[2],inactive
same,outcome,[3],inactive
same,outcome,[4],inactive
same,outcome,[5],inactive
same,outcome,[8],inactive
same,outcome,[6],inactive
C=CC(C)(C)O,outcome,[1],inactive
same,outcome,[2],inactive
same,outcome,[3],inactive
same,outcome,[5],inactive
same,outcome,[8],inactive
same,outcome,[6],inactive
O=C(O)c1snc(Cl)c1Cl,outcome,[1],inactive
same,outcome,[2],inactive
same,AC50,[3],161 µM (active)
same,AC50,[5],140 µM (active)
C=C(C)C(=O)OCCOC(=O)CC(C)=O,outcome,[1],inactive
same,outcome,[2],inactive
same,outcome,[3],inactive
same,outcome,[5],inactive
same,outcome,[8],inactive
same,outcome,[6],inactive
CCCCCC(CO)CCC (centres undefined),outcome,[1],inactive
same,outcome,[2],inactive
same,outcome,[3],inactive
same,outcome,[5],inactive
same,outcome,[8],inactive
C=CC(=O)NCOCC(C)C,outcome,[1],inactive
same,outcome,[2],inactive
same,AC50,[3],34.3 µM (active)
same,outcome,[5],inactive
same,outcome,[8],inactive
O=[N+]([O-])c1ccc(Nc2ccc(Nc3ccccc3)c(S(=O)(=O)O)c2)c([N+](=O)[O-])c1,outcome,[1],inactive
same,AC50,[2],148 µM (active)
same,outcome,[3],inactive
same,AC50,[5],172 µM (active)
same,outcome,[8],inactive
same,outcome,[6],inactive
Nc1nc2ccc([N+](=O)[O-])cc2s1,outcome,[1],inactive
same,outcome,[2],inactive
same,outcome,[3],inactive
same,outcome,[5],inactive
same,outcome,[8],inactive
OC[C@H]1O[C@H](O[C@]2(CCl)O[C@H](CCl)[C@@H](O)[C@@H]2O)[C@H](O)[C@@H](O)[C@H]1Cl,outcome,[1],inactive
same,outcome,[2],inactive
same,outcome,[3],inactive
same,outcome,[5],inactive
same,outcome,[8],inactive
same,outcome,[6],inactive
CC(C)=CCCC(C)CC=O (centres undefined),outcome,[1],inactive
same,outcome,[2],inactive
same,outcome,[3],inactive
same,outcome,[5],inactive
same,outcome,[8],inactive
CCCCCCOC(=O)CCCCC,outcome,[1],inactive
same,outcome,[2],inactive
same,outcome,[3],inactive
same,outcome,[5],inactive
same,outcome,[8],inactive
same,outcome,[6],inactive
COc1cc(C=O)ccc1OC(=O)C(C)C,outcome,[1],inactive
same,outcome,[2],inactive
same,outcome,[3],inactive
same,outcome,[5],inactive
same,outcome,[8],inactive
same,outcome,[6],inactive
same,outcome,[9],inactive
Cc1ccc(C(=O)c2cc(O)c(O)c([N+](=O)[O-])c2)cc1,outcome,[1],inactive
same,outcome,[2],inactive
same,outcome,[3],inactive
same,outcome,[5],inactive
C=C(C)C(=O)O,outcome,[1],inactive
same,outcome,[2],inactive
same,outcome,[3],inactive
same,outcome,[5],inactive
same,outcome,[8],inactive
same,outcome,[6],inactive
CSc1nnc(C(C)(C)C)c(=O)[nH]1,outcome,[1],inactive
same,outcome,[2],inactive
same,outcome,[3],inactive
same,outcome,[5],inactive
same,outcome,[8],inactive
same,outcome,[6],inactive
CCC(=O)OCc1ccccc1,outcome,[1],inactive
same,outcome,[2],inactive
same,outcome,[3],inactive
same,outcome,[5],inactive
same,outcome,[8],inactive
O=c1cc(-c2ccccc2)oc2cc(O)cc(O)c12,outcome,[1],inactive
same,outcome,[2],inactive
same,outcome,[3],inactive
same,outcome,[5],inactive
same,outcome,[8],inactive
O=C1CCCCCCCCCCCCCCO1,outcome,[1],inactive
same,AC50,[2],158 µM (active)
same,outcome,[3],inactive
same,outcome,[5],inactive
same,outcome,[8],inactive
same,outcome,[6],inactive
CC[Si](OC(C)=O)(OC(C)=O)OC(C)=O,outcome,[1],inactive
same,outcome,[2],inactive
same,AC50,[3],33.8 µM (active)
same,outcome,[5],inactive
c1cc(C(c2ccc(OCC3CO3)cc2)c2ccc(OCC3CO3)cc2)ccc1OCC1CO1 (centres undefined),AC50,[1],24.2 µM (active)
same,AC50,[2],23.7 µM (active)
same,AC50,[3],10 µM (active)
same,AC50,[5],7.9 µM (active)
O=c1[nH]nnc2ccccc12,outcome,[1],inactive
same,outcome,[2],inactive
same,outcome,[3],inactive
same,outcome,[5],inactive
same,outcome,[8],inactive
Cc1ccc(C(=O)O)o1,outcome,[1],inactive
same,outcome,[2],inactive
same,outcome,[3],inactive
same,outcome,[5],inactive
CCN(CC)c1ccc2c(-c3ccccc3C(=O)O)c3ccc(=[N+](CC)CC)cc-3oc2c1,outcome,[1],inactive
same,outcome,[2],inactive
same,AC50,[3],33.5 µM (active)
same,AC50,[5],100 µM (active)
same,outcome,[8],inactive
same,outcome,[6],inactive
C=CCOc1nc(OCC=C)nc(OCC=C)n1,outcome,[1],inactive
same,outcome,[2],inactive
same,outcome,[3],inactive
same,outcome,[5],inactive
same,outcome,[8],inactive
CC(O)C(C)O (centres undefined),outcome,[1],inactive
same,outcome,[2],inactive
same,outcome,[3],inactive
same,outcome,[5],inactive
same,outcome,[8],inactive
same,outcome,[6],inactive
O=C(O)Cc1cccc2ccccc12,outcome,[1],inactive
same,outcome,[2],inactive
same,outcome,[3],inactive
same,outcome,[5],inactive
same,outcome,[8],inactive
O=C(O)CCCCC1CCSS1 (centres undefined),outcome,[1],inactive
same,outcome,[2],inactive
same,outcome,[3],inactive
same,outcome,[5],inactive
